{"source": "PubChem BioAssay (EPA / NIEHS)", "note": "Inconclusive results are not listed. Active and inactive are the calls of the source. Rule for the calls: active = hit-call score of the fitted dose curve at least 0.9, where 1 is the maximum; inconclusive = response in the unintended direction; inactive = score below 0.9."}
{"molecular_target": "human Sirtuin 2 (SIRT2), SIRT2 (gene 22933) (UniProt Q8IXJ6)", "sequence (Q8IXJ6 whole entry, looked up)": "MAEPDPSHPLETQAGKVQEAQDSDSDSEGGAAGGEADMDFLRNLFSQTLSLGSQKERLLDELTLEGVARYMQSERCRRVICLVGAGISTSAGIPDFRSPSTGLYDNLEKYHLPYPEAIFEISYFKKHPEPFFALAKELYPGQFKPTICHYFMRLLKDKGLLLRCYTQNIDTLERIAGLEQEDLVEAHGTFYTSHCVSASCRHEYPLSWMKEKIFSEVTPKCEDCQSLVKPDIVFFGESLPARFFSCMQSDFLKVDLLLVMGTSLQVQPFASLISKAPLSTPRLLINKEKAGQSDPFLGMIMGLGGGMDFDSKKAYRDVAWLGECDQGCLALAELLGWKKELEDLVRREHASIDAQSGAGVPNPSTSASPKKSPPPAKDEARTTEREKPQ", "test": "NVS_ENZ_hSIRT2: NovaScreen (NVS) Enzymatic Assay for human Sirtuin 2 (SIRT2) (AID 2283217)", "summary_of_the_method": "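Single-point duplicate screen at 25 uM, then concentration-response (max 50 uM) for chemicals passing threshold. Enzyme activity of recombinant human SIRT2 measured after 1 hr by fluorescence with mobility-shift separation of product; DMSO baseline.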"}
{"molecule": "COc1cccc(-c2ccc(/C=C\\CN3CCCCCC3)cc2Cl)c1", "AC50": "16.6 µM (active)"}
{"molecule": "Cc1c(-c2cccnc2)c2ccccc2n1CCCCC(=O)O", "outcome": "inactive"}
{"molecule": "CC(=O)OCCC(C)C", "outcome": "inactive"}
{"molecular_target": "human Sirtuin 1 (SIRT1), SIRT1 (gene 23411) (UniProt Q96EB6)", "sequence (Q96EB6 whole entry, looked up)": "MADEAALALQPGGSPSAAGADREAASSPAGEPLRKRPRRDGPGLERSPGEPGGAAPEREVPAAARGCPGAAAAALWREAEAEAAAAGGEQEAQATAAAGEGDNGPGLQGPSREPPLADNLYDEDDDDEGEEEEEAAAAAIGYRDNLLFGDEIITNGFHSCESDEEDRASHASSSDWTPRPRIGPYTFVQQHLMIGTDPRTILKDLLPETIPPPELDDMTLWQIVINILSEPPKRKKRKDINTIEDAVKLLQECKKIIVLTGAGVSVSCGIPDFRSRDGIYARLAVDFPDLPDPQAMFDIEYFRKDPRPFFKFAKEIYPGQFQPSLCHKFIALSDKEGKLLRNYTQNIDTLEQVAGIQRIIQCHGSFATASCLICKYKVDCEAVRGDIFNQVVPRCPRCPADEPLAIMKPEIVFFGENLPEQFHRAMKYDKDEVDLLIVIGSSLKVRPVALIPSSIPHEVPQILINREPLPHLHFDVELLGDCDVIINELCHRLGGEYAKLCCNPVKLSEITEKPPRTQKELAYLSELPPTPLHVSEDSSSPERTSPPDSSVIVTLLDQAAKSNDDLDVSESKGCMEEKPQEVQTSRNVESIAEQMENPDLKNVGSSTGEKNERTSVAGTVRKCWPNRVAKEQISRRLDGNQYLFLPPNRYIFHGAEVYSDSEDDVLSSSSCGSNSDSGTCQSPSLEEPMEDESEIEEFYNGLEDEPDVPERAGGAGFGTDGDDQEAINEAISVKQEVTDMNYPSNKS", "test": "NVS_ENZ_hSIRT1: NovaScreen (NVS) Enzymatic Assay for human Sirtuin 1 (SIRT1) (AID 2283219)", "summary_of_the_method": "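Cell-free recombinant SIRT1 with a fluorescent substrate; substrate and product separated by electrophoretic mobility shift and read by fluorescence intensity, 1 h after dosing. Primary screen at 25 uM in duplicate; hits re-run in concentration-response up to 50 uM, relative to DMSO.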"}
{"molecule": "CNCc1ccc(NC(=O)c2c[nH]c3c2C(=O)CCC3)cc1", "outcome": "inactive"}
{"molecule": "Nc1cccc(N)c1", "outcome": "inactive"}
{"molecule": "Oc1ccc2c(c1)-c1ccccc1C2", "outcome": "inactive"}
{"molecular_target": "rabbit Imidazoline 2 Central (I2C), CKB (gene 100009085) (UniProt P00567)", "sequence (P00567 whole entry, looked up)": "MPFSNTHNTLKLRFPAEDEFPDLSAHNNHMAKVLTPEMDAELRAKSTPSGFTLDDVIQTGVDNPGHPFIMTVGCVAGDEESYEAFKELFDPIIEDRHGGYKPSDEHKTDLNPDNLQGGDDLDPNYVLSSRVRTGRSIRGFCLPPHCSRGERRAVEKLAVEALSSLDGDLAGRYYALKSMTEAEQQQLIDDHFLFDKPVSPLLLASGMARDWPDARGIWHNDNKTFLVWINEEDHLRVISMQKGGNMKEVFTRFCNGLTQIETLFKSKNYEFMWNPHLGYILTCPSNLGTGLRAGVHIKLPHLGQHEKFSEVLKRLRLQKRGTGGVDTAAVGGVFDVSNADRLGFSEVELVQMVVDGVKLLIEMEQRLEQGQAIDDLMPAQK", "test": "NVS_ENZ_rabI2C: NovaScreen (NVS) Enzymatic Assay for rabbit Imidazoline 2 Central (I2C) (AID 2283228)", "summary_of_the_method": "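Rabbit brain membranes, cell-free; readout by filter-based scintillation counting 1.5 hours after dosing, loss of signal vs DMSO. Initial duplicate test at 25 uM, then concentration-response with 50 uM top concentration.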"}
{"molecule": "COc1cccc(-c2ccc(/C=C\\CN3CCCCCC3)cc2Cl)c1", "AC50": "22.6 µM (active)"}
{"molecule": "CCOC(=O)c1ccc(C2CCC(NC[C@H](O)COc3ccc(O)c(NS(C)(=O)=O)c3)CC2)cc1", "note": "(some centres not stated)", "AC50": "23.4 µM (active)"}
{"molecule": "CCN(C(=O)c1cc(C)cc(OC[C@H](C)Nc2ccncc2)c1)C(C)C", "outcome": "inactive"}
{"molecule": "Fc1ccccc1[C@@H](F)COC1CCC(Nc2ncnc3[nH]ncc23)CC1", "note": "(some centres not stated)", "outcome": "inactive"}
{"molecule": "O=c1[nH]c2ccc(S(=O)CCN3CCC(Cc4ccc(F)cc4)CC3)cc2o1", "note": "(configuration not stated)", "AC50": "6.76 µM (active)"}
{"molecule": "CC[C@H]1CC[C@H](NCc2cc3c(cc2OC)[C@H]2C[C@H]2C(=O)N3C)[C@H](c2ccccc2)N1", "AC50": "10.4 µM (active)"}
{"molecular_target": "human Vascular Endothelial Growth Factor Receptor 2 (VEGFR2), KDR (gene 3791) (UniProt P35968)", "sequence (P35968 whole entry, looked up)": "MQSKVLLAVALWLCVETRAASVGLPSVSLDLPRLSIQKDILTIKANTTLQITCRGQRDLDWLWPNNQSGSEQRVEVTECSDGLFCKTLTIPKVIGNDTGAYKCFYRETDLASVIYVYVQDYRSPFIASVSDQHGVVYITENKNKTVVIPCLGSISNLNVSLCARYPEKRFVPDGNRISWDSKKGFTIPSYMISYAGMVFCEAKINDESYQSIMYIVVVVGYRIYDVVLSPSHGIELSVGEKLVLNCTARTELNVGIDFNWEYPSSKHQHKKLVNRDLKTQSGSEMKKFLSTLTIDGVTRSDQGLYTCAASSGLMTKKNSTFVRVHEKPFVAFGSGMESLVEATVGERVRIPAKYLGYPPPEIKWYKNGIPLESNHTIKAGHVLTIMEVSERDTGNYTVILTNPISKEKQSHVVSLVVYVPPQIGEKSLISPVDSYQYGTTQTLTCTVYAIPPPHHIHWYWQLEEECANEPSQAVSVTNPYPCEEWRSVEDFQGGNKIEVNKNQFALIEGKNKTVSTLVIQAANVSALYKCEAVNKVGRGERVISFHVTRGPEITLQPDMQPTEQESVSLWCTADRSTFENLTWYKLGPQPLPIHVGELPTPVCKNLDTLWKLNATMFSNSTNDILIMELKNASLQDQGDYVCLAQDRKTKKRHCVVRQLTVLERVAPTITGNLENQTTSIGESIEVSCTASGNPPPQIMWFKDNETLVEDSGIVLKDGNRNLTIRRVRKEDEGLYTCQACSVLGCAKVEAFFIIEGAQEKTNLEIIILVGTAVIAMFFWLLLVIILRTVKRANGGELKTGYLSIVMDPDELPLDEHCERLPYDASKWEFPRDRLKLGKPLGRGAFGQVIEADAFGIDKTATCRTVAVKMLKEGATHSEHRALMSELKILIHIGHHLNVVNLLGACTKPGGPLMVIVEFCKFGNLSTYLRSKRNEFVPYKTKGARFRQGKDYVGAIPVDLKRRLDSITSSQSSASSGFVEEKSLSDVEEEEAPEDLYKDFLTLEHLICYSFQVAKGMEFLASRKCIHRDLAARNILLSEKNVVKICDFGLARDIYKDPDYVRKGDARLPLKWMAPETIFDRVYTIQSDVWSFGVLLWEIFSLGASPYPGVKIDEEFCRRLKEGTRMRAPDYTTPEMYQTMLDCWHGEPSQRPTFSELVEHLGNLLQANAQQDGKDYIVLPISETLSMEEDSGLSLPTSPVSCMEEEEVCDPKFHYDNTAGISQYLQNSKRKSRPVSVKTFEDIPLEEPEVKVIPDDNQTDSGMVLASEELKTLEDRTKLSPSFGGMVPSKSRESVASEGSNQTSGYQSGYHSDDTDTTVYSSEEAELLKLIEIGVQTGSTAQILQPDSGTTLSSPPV", "test": "NVS_ENZ_hVEGFR2: NovaScreen (NVS) Enzymatic Assay for human Vascular Endothelial Growth Factor Receptor 2 (VEGFR2) (AID 2283230)", "summary_of_the_method": "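Cell-free recombinant VEGFR2 kinase, fluorescent substrate with electrophoretic mobility-shift separation; read 1 h after dosing. Screened at 25 uM in duplicate, hits to concentration-response up to 50 uM; loss-of-signal versus DMSO.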"}
{"molecule": "Cn1c(=O)cc(Oc2ccc(F)cc2F)c2cnc(NCC(C)(C)O)nc21", "outcome": "inactive"}
{"molecule": "CCCCCCCCCCCCCCCO", "outcome": "inactive"}
{"molecule": "COc1cccc(-c2ccc(/C=C\\CN3CCCCCC3)cc2Cl)c1", "outcome": "inactive"}
{"molecule": "C=CC(=C)CCC=C(C)C", "outcome": "inactive"}
{"molecule": "CCOCCOCCOCCO", "outcome": "inactive"}
{"molecule": "CCOC(=O)COc1ccc2c(c1)CC(NCC(O)c1cccc(Cl)c1)CC2", "note": "(configuration not stated)", "outcome": "inactive"}
{"molecule": "On1ccccc1=S", "outcome": "inactive"}
{"molecule": "Fc1ccccc1[C@@H](F)COC1CCC(Nc2ncnc3[nH]ncc23)CC1", "note": "(some centres not stated)", "AC50": "0.213 µM (active)"}
{"molecule": "CC(C)=CCC/C(C)=C\\CO", "outcome": "inactive"}
{"molecule": "CCOc1cccc(-n2cc(C(=O)N3CCN(c4cc(C(=O)O)c5ccccc5c4)CC3)nc2-c2ccc(C)cc2)c1", "outcome": "inactive"}
